This note sets out measurements from ChEMBL document CHEMBL1961873, “Compounds: GSK PKIS; Assays: Nanosyn kinase panel” (2012).

The structures appear in SMILES notation.

Assay [1] addresses T1, Muscle, skeletal receptor tyrosine-protein kinase (Homo sapiens) (UniProt O15146).
T1 sequence (whole entry): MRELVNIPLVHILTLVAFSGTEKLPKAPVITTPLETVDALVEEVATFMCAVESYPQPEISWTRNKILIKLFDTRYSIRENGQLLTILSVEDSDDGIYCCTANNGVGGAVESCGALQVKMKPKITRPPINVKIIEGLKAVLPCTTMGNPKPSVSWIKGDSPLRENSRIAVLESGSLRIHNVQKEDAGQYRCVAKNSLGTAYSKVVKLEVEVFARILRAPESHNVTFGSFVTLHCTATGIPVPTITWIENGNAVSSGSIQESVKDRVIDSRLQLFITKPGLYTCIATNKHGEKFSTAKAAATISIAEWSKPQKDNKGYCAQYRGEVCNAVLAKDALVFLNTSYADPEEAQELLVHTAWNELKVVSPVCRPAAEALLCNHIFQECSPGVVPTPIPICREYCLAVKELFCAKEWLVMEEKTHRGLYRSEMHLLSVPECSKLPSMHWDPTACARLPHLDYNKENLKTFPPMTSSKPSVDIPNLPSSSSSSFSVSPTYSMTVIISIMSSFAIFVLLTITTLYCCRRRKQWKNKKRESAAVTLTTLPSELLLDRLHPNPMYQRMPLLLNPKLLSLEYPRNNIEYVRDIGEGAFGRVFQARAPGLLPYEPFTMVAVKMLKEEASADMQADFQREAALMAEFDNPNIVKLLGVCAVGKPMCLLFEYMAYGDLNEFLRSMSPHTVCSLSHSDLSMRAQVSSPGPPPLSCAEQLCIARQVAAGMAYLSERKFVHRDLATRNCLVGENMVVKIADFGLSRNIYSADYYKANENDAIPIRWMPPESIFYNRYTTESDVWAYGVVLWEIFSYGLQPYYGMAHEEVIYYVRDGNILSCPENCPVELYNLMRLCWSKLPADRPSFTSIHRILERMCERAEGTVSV
The following applies: at 1 µM.

Assay [2] has as its target Platelet-derived growth factor receptor alpha (Homo sapiens) (UniProt P16234). The following applies: at 0.1 µM.
Assay [3] has the same target. The note with it: at 1 µM.
For assay [4], the system named is Platelet-derived growth factor receptor alpha (Homo sapiens), P16234 [D842V]. The note with it: at 0.1 µM.
The test system is the same in assay [5]. The note with it: at 1 µM.
In assay [6] the test system is Platelet-derived growth factor receptor alpha (Homo sapiens), P16234 [T674I]. The note with it: at 0.1 µM.
The test system is the same in assay [7]. The note with it: at 1 µM.
The subject of assay [8] is Platelet-derived growth factor receptor alpha (Homo sapiens), P16234 [V561D]. The following applies: at 0.1 µM.
For assay [9] the test system is unchanged. The note with it: at 1 µM.
The target in assay [10] is Platelet-derived growth factor receptor beta (Homo sapiens) (UniProt P09619). The note with it: at 0.1 µM.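 Note: reported value is the mean percent inhibition of the kinase.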
Chain of Platelet-derived growth factor receptor beta (Homo sapiens) (P09619 whole entry): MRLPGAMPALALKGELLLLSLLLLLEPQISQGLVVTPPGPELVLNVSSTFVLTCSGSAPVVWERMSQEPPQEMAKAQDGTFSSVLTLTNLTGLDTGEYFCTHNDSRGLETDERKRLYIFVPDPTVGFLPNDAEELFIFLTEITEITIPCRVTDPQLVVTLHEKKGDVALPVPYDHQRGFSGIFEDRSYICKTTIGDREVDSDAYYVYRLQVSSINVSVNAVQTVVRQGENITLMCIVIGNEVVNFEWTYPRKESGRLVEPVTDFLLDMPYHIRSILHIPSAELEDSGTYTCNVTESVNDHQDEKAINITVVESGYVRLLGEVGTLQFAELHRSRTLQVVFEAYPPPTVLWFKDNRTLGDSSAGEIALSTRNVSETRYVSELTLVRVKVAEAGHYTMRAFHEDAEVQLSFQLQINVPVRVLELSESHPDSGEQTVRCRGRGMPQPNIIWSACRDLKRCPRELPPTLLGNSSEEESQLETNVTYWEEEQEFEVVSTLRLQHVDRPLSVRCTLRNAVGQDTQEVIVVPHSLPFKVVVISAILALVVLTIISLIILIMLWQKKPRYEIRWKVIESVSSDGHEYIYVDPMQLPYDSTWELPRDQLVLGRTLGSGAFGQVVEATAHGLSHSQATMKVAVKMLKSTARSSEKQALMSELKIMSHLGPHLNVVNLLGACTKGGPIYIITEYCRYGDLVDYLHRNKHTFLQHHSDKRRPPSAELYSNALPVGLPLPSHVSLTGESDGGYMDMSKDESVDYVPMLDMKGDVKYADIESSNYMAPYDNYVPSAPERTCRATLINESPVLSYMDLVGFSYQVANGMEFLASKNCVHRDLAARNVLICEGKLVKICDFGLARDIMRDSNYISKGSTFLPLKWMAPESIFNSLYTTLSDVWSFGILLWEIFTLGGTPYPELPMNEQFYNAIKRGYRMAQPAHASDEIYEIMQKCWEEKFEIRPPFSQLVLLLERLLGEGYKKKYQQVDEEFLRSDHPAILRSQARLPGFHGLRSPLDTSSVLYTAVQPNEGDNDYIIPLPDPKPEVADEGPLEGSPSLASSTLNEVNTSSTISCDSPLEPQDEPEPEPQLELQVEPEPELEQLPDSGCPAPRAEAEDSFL

Chain of Platelet-derived growth factor receptor alpha (Homo sapiens), P16234 [V561D] (P16234 whole entry V561D): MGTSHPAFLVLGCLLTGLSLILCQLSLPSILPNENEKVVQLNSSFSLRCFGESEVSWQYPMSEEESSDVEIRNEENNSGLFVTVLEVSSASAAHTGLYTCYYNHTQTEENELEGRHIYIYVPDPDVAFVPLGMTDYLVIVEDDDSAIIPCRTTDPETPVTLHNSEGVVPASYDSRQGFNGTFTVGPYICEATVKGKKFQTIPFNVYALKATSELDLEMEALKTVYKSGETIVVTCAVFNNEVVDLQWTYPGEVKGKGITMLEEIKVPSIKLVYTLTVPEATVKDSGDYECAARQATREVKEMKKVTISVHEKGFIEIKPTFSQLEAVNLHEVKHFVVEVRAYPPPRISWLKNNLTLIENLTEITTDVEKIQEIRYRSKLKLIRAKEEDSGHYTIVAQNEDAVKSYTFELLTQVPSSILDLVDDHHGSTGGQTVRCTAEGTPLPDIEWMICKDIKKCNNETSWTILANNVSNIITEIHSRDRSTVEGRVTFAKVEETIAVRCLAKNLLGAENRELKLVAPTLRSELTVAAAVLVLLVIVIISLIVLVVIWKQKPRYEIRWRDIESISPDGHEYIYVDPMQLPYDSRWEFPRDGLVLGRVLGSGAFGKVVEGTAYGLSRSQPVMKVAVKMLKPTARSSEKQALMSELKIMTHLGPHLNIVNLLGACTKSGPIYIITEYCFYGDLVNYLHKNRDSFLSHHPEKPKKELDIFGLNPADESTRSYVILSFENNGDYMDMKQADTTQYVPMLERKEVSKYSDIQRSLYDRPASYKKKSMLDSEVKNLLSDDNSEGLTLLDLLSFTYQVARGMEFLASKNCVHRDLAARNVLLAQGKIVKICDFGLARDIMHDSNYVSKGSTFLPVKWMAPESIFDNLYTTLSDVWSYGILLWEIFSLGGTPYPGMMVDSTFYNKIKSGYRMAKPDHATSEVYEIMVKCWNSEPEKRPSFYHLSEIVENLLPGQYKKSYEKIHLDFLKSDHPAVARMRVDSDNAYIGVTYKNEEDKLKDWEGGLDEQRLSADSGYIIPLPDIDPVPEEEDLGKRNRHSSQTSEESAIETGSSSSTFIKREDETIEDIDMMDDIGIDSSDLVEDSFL
Chain of Platelet-derived growth factor receptor alpha (Homo sapiens), P16234 [T674I] (P16234 whole entry T674I): as the sequence (P16234 whole entry V561D) above, with D561V, T674I counted along it
Chain of Platelet-derived growth factor receptor alpha (Homo sapiens) (P16234 whole entry): as the sequence (P16234 whole entry V561D) above, with D561V counted along it
Chain of Platelet-derived growth factor receptor alpha (Homo sapiens), P16234 [D842V] (P16234 whole entry D842V): as the sequence (P16234 whole entry V561D) above, with D561V, D842V counted along it

For orientation: inhibition means the relative decrease from the control value, in per cent. Turning to `CCn1c(-c2nonc2N)nc2ccccc21`, the inhibition is 4.12% in assay [1]; 6.47% in assay [2]; 8.29% in assay [3]; 2.53% in [4]; 2.64% in assay [5]; 2.43% in [6]. For the same compound, the inhibition was 3.19% in assay [7], 1.19% in assay [8], 1.67% in assay [9] and 2.55% in assay [10].
Take `Cc1ccc(O)cc1Nc1ccnc2cc(-c3ccccn3)ccc12`: the inhibition in assay [1] turned out to be 5.77%; in [2] it was 67.2%; in [3] it was 89.5%; in assay [4], 81.4%; in assay [5], 96.2%; in assay [6], 7.02%. Moreover, the inhibition in assay [7] stood at 6.98%; in [8] it was 70.4%; in assay [9] it was 105%; in assay [10], 53.4%.
As for `NC(=O)c1sc(-n2cnc3ccc(C(F)(F)F)cc32)cc1OCc1ccccc1Br`, the inhibition worked out at 2.38% in [1]; 4.59% in [2]; 11% in assay [3]; 1.61% in assay [4]; 5.02% in assay [5]; 5.32% in assay [6]. In addition, the inhibition in assay [7] is 5.62%; in assay [8], 3.53%; in [9], 4.84%; in assay [10] it was -1.07%.
As for `COc1cc(Nc2nccc(Nc3ccc4c(C)n[nH]c4c3)n2)cc(OC)c1OC`, the inhibition in [1] worked out at 72.5%; in assay [2], 76%; in assay [3] it was 91.6%; in [4] it was 50%; in assay [5], 90.2%; in assay [6] it was 11.4%. Further, the inhibition in [7] was 59%; in assay [8], 71.4%; in assay [9], 96.5%; in [10] it was 74.4%.
Take `CCN(CC)S(=O)(=O)c1ccc(OC)c(Nc2ncc(-c3ccccc3)o2)c1`: the inhibition in [1] worked out at 6.08%; in assay [2], 12.7%; in assay [3] it was 50.7%; in assay [4], 5.3%; in [5], 23.2%; in [6], 8.47%. Further, the inhibition in [7] came out at 8.95%; in assay [8], 10.1%; in assay [9], 39.2%; in assay [10], 19.2%.
Regarding `Nc1ncc(-c2cccc(S(N)(=O)=O)c2)c2scc(-c3ccc(F)c(Cl)c3)c12`, the inhibition worked out at 1.44% in assay [1]; 18.9% in assay [2]; 72.1% in assay [3]; 7.66% in assay [4]; 42.4% in assay [5]; 4.52% in assay [6]. Besides, the inhibition in assay [7] turned out to be 10.5%; in assay [8] it was 36.8%; in assay [9], 78.1%; in assay [10] it was 14.8%.
For the compound `O=C(Nc1n[nH]c2cc(-c3ccc(F)cc3)ccc12)C1CC1`, the inhibition amounted to 4.55% in assay [1]; 4.52% in assay [2]; 14.6% in [3]; 4.21% in assay [4]; 12.9% in assay [5]; 3.24% in assay [6]. Further, the inhibition in assay [7] turned out to be 8.33%; in assay [8], 4.41%; in assay [9] it was 13.2%; in assay [10], 2.29%.
Consider `Fc1ccc(-c2nn3ccccc3c2-c2ccncc2)cc1`, for which the inhibition in [1] is 3.5%; in assay [2], 1.93%; in [3], 5.44%; in assay [4], 1.99%; in [5], 5.38%; in assay [6], 3.28%. The inhibition in assay [7] amounted to 1.29%; in assay [8] it was 1.28%; in assay [9], 5.89%; in assay [10], 0.58%.
Regarding `CNC(=O)c1cc(-c2ccc(F)cc2)cc(-c2ccc(S(=O)(=O)N3CCCC3)cc2)c1N`, the inhibition was 0.83% in [1]; 3.69% in assay [2]; 7.98% in [3]; 2.05% in assay [4]; 1.76% in [5]; 2.94% in [6]. In addition, the inhibition in assay [7] came out at 2.93%; in [8] it was 3.32%; in [9], 2.29%; in assay [10], 3.45%.
As to `COc1ccc(-c2nn3ncccc3c2-c2ccnc(Nc3ccc4c(c3)OCCO4)n2)cc1`, the inhibition in assay [1] was -1.95%; in assay [2], 6.34%; in [3] it was 29.6%; in assay [4], 0.81%; in [5], 11.7%; in assay [6] it was 4.01%. The inhibition in assay [7] was found to be 15.3%; in [8] it was 6.6%; in [9] it was 39.6%; in assay [10] it was 4.03%.
For the compound `COC(=O)Nc1nc2ccc(Oc3ccc(NC(=O)Nc4cccc(Cl)c4)cc3)cc2[nH]1`, the inhibition in assay [1] came out at 33.2%; in [2], 62.2%; in assay [3], 76.9%; in assay [4] it was 2.44%; in assay [5], 8.07%; in assay [6] it was 76.6%. For the same compound, the inhibition in assay [7] stood at 85.5%; in [8], 74.6%; in assay [9], 92.6%; in assay [10] it was 12.2%.
Regarding `CCNC(=O)O[C@H]1CN[C@H](C#Cc2cc3ncnc(Nc4ccc(OCc5cccc(F)c5)c(Cl)c4)c3s2)C1`, the inhibition in assay [1] was 3.77%; in assay [2], 5.36%; in assay [3] it was 8.44%; in assay [4], 1.55%; in [5] it was 1.32%; in [6] it was 4.01%. Also, the inhibition in [7] is 3.06%; in assay [8], 1.45%; in assay [9], 1.92%; in assay [10], 2.77%.
As to `Cc1ccc2c(-c3ccnc(Nc4ccccc4)n3)c(-c3ccc(F)cc3)nn2n1`, the inhibition in [1] is 4.61%; in [2], 14.8%; in assay [3] it was 47.9%; in assay [4], 8.2%; in [5], 46.6%; in assay [6] it was 4.09%. Moreover, the inhibition in assay [7] came to 4.32%; in assay [8], 11.6%; in assay [9] it was 59.1%; in assay [10] it was 22.5%.
For the compound `COc1cc2c(cc1Nc1nc(Nc3ccsc3C(N)=O)c3cc[nH]c3n1)N(C(=O)CN(C)C)CCC2(C)C`, the inhibition amounted to 62.4% in [1]; 21.6% in [2]; 63.2% in assay [3]; 5.04% in [4]; 20.5% in assay [5]; 8.69% in assay [6]. Besides, the inhibition in assay [7] came out at 16.9%; in assay [8], 13.1%; in assay [9], 46.1%; in assay [10], 15.1%.
Regarding `CC1=C(C(=O)Nc2cc(Cl)c3[nH]ncc3c2)C(c2ccc(C(F)(F)F)cc2)CC(=O)N1` (stereo not given), the inhibition in [1] was determined as 9.6%; in assay [2], 4.87%; in assay [3], 8.87%; in [4], 2.44%; in assay [5], 4.3%; in [6], 5.17%. Moreover, the inhibition in assay [7] is 7.54%; in assay [8], 4.08%; in assay [9] it was 4.27%; in assay [10], 0.58%.
Consider `COc1ccc2c(-c3ccnc(Nc4cccc(OC(F)(F)F)c4)n3)cnn2n1`, for which the inhibition in assay [1] is 11.5%; in assay [2], 9.71%; in assay [3], 30.5%; in assay [4], -0.9%; in assay [5] it was 13.4%; in [6] it was 7.01%. Further, the inhibition came to 9.76% in [7], 5.14% in assay [8], 19.4% in assay [9] and 4.02% in assay [10].
For `COc1cc(N2CCN(C(C)C)CC2)ccc1Nc1nc(Nc2ccc(F)cc2C(N)=O)c2cc[nH]c2n1`, the inhibition is 13.2% in assay [1]; 3.76% in [2]; 31.1% in assay [3]; 1.57% in assay [4]; 21.6% in assay [5]; 1.91% in assay [6]. Also, the inhibition in assay [7] amounted to 5.04%; in assay [8] it was 1.82%; in [9] it was 21.8%; in assay [10], 5.8%.
